# From PubChem BioAssay (Tox21)
# Several values for one entry are separate records, joined by “and”; a condition that tells them apart may be missing. Equal values may be shown once. Results filed as inconclusive are left out. Entries that show only a call come without a potency. A structure can be active in one record and inactive in another. Activity calls are given as the source filed them. Calls follow the shape of the dose curve; as a rule, active = well fitted curve in the direction sought with a large enough effect in the repeat runs; inconclusive = weak or mixed curves; inactive = no such curve, though single readings can be large; an effect the other way counts as inactive or inconclusive.
# What was measured:
# [1] = qHTS RealTime-Glo MT Cell Viability Assay in HepG2 cells - 24 hour (AID 1224867); also: nearly all actives have a fitted effect of over 50% in size
# Method in brief: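 Luminescence read-out: viable HepG2 cells reduce a prosubstrate to a NanoLuc substrate, giving a signal proportional to live cell number. Reads taken at 0, 8, 16, 24, 32 and 40 h of compound exposure at 37 C.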
# [2] = qHTS RealTime-Glo MT Cell Viability Assay in HEK293 cells - 32 hour (AID 1224868); also: nearly all actives have a fitted effect of over 50% in size
# Method in brief: (§1)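 Nonlytic real-time viability readout: viable cells convert prosubstrate to NanoLuc substrate, giving luminescence proportional to live cell number. HEK293, 600 cells/well, compound added after 5 h, continuous culture at 37 C.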
# [3] = A CellTox Green Cytotoxicity Assay to monitor cytotoxicity in HEK293 cells - 0 hour (AID 1224869); also: nearly all actives have a fitted effect of over 50% in size
# Method in brief: (§2)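 Homogeneous no-lysis format: HEK293 cell suspension mixed with CellTox Green reagent, seeded, incubated 5 h at 37 C/5% CO2, then dosed by pintool with compound in DMSO.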
# [4] = qHTS RealTime-Glo MT Cell Viability Assay in HepG2 cells - 40 hour (AID 1224870); also: nearly all actives have a fitted effect of over 50% in size
# Method in brief: (§3)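 HepG2 cells mixed with RealTime-Glo MT reagents (NanoLuc plus cell-permeant prosubstrate) were seeded at 600 cells/well, incubated 5 h at 37 C/5% CO2, then pinned with compounds in DMSO; nonlytic luminescence tracked viability during 40 h treatment.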
# [5] = qHTS RealTime-Glo MT Cell Viability Assay in HEK293 cells - 16 hour (AID 1224872); also: nearly all actives have a fitted effect of over 50% in size
# Method in brief: as §1
# [6] = qHTS RealTime-Glo MT Cell Viability Assay in HepG2 cells - 8 hour (AID 1224873); also: nearly all actives have a fitted effect of over 55% in size
# Method in brief: as §3
# [7] = A CellTox Green Cytotoxicity Assay to monitor cytotoxicity in HEK293 cells - 40 hour (AID 1224871); also: nearly all actives have a fitted effect of over 45% in size
# Method in brief: as §2
# [8] = qHTS RealTime-Glo MT Cell Viability Assay in HEK293 cells - 40 hour (AID 1224874); conditions: RealTime-Glo luminescence; max response: stronger effect = lower value; also: nearly all actives have a fitted effect of over 50% in size
# Method in brief: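 Measured as luminescence from the same continuously cultured HEK293 wells at successive time points (0, 8, 16, 24, 32, 40 h) after compound addition. Reagent present from seeding; dosing at 5 h; incubation 37 C.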
# Potency is read from the fitted curve at half-maximal effect.
SMILES,Potency [1],Potency [2],Potency [3],Potency [4],Potency [5],Potency [6],Potency [7],Potency [8],max response [8]
CCCCCCCCCCCCOS(=O)(=O)O,inactive,inactive,inactive,inactive,inactive,inactive,–,–,–
CCCCCCCCCCCCCC[P+](CCCCCC)(CCCCCC)CCCCCC,9.82 µM (active) and 19.7 µM (active) and inactive,3.91 µM (active) and 2.47 µM (active) and 1.95 µM (active),inactive,11 µM (active) and 22.1 µM (active) and inactive,7.8 µM (active) and 8.78 µM (active),17.5 µM (active) and 19.7 µM (active) and inactive,13.9 µM (active) and 19.7 µM (active),2.47 µM (active) and 1.75 µM (active) and 1.23 µM (active),–
Cc1cc(Cl)ccc1OCC(=O)O,inactive,inactive,inactive,inactive,inactive,inactive,inactive,–,23.3% (inactive) and 12.2% (inactive) and 10.9% (inactive)
CC(Cl)(Cl)C(=O)O,inactive,inactive,inactive,inactive,inactive,inactive,inactive,–,2.34% (inactive) and 8.45% (inactive) and 2.19% (inactive)
Oc1cccc2cccnc12,inactive and 3.47 µM (active),20.7 µM (active) and 5.49 µM (active) and inactive,inactive,inactive and 3.09 µM (active),inactive,inactive,–,13.9 µM (active) and 23.3 µM (active) and 12.7 µM (active),-0.234% (inactive)
CC(=O)O,inactive,inactive,inactive,inactive,inactive,inactive,inactive,–,1.59% (inactive) [middle of 4 runs]
CCC(=O)C(CC(C)N(C)C)(c1ccccc1)c1ccccc1 (centres undefined),inactive,24.4 µM (active),inactive,inactive,inactive,inactive,inactive,24.4 µM (active),–
Nc1ccc(-c2ccc(N)c(Cl)c2)cc1Cl,inactive and 49 µM (active),12.4 µM (active) and 18.2 µM (active) and 21.9 µM (active),inactive and 38.9 µM (active),inactive and 54.9 µM (active),24.5 µM (active),inactive and 43.6 µM (active),inactive and 43.6 µM (active),12.4 µM (active) and 14.4 µM (active) and 12.3 µM (active),–
Nc1ccc(-c2ccc(N)cc2)cc1,inactive,inactive,inactive,inactive,inactive,inactive,inactive,–,-0.165% (inactive) and -5.77% (inactive) and -8.89% (inactive)
C=CCOC(Cn1ccnc1)c1ccc(Cl)cc1Cl (centres undefined),inactive,21.9 µM (active) and 38.9 µM (active),inactive,inactive,43.8 µM (active),inactive,55.1 µM (active) and inactive,17.4 µM (active) and 38.9 µM (active),–
Nc1ccc(Cl)cc1,inactive,inactive,inactive,inactive,inactive,inactive,inactive,–,-5.43% (inactive) and 1.39% (inactive)
CCCCCCCCCCn1cc[n+](C)c1,inactive,–,inactive,inactive,inactive and 346 nM (active),inactive,–,–,–
CCCC[N+]1(C)CCCCC1,inactive and 48.8 µM (active),inactive,inactive,inactive and 30.8 µM (active),inactive,inactive,inactive,–,-0.0247% (inactive) [middle of 5 runs]
CCn1cc[n+](C)c1C,inactive,inactive,inactive,inactive,inactive,inactive,inactive,–,-4.04% (inactive) and 1.14% (inactive) and -16.1% (inactive)
CCCCCCCCCCCCCCCCn1cc[n+](C)c1,inactive and 49.4 µM (active) and 43.8 µM (active),–,inactive,inactive and 39.2 µM (active) and 31 µM (active),inactive and 24.8 µM (active) and 24.6 µM (active),inactive and 49.1 µM (active),inactive and 19.7 µM (active) and 24.6 µM (active),7.93 µM (active) and 4.4 µM (active) and 2.76 µM (active),12.2% (inactive)
O=C(O)CC(O)(CC(=O)O)C(=O)O,inactive,inactive,inactive,inactive,inactive,inactive,inactive,–,6.24% (inactive) and 7.96% (inactive) and 3.83% (inactive)
CCCC[N+]1(C)CCCC1,inactive,inactive,inactive,inactive and 43.9 µM (active),inactive,inactive,inactive,–,0.73% (inactive) [middle of 7 runs]
O=C(O)c1nc(Cl)ccc1Cl,inactive,inactive,inactive,inactive,inactive,inactive,inactive,–,3.62% (inactive) and 10.3% (inactive) and 7.66% (inactive)
